Source: PubChem BioAssay
Active and inactive are the calls of the source.

Columns and labels:
[1] = E. coli DRC41 culture turbidity changes, primary screen, E. coli filamentation inducer project, strain DRC41, OD650, 48 h (AID 1152);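 also: E. coli MC1000 strain DRC41 lacking acrAB efflux pump and sulA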; conditions: E. coli DRC41 (acrAB sulA), higher = more signal, called active from +8 up or from −8 down
[2] = small-molecule binders of probe aLefty1, primary screen, biochemical, small-molecule microarray, 635/667 nm fluorescence (AID 1153); conditions: higher = more signal;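 also: score merges spot fluorescence with signal-to-noise ratio from the scanned slide images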
[3] = PSAC antagonists in infected red cells, primary screen, cell-based, P. falciparum Indochina, OD700, 1 h (AID 1154); conditions: P. falciparum Indochina infected RBC osmotic lysis, higher = more signal, called active from +8 up or from −8 down
[4] = PSAC antagonists in infected red cells, primary screen, cell-based, P. falciparum Indochina, OD700, 2 h (AID 1155);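 also: lysis reports solute entry through the parasite surface anion channel PSAC; channel blockers reduce lysis of infected cells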; conditions: P. falciparum Indochina infected erythrocytes, osmotic lysis OD700; higher = more signal, called active from +8 up or from −8 down
[5] = osmotic lysis modulators in infected erythrocytes, primary screen, PSAC antagonist project, cell-based, P. falciparum Indochina, OD700, 3 h (AID 1156); conditions: higher = more signal, called active from +8 up or from −8 down
[6] = PSAC antagonists in infected red cells, primary screen, cell-based, P. falciparum Indochina, OD700, 18 h (AID 1157); conditions: P. falciparum Indochina infected erythrocytes, osmotic lysis OD700, 18 h; higher = more signal, called active from +8 up or from −8 down
[7] = modulators of S6 phosphorylation in cells, primary screen, cell-based, A549, cytoblot, luminescence, serum-stimulated (AID 1158); conditions: A549 phospho-S6 cytoblot, 5 h, higher = more signal;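 also: serum-stimulated A549 lung adenocarcinoma cells; signal is phosphorylated S6 detected by cytoblot immunostaining with HRP secondary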
[8] = biological target: NADPH oxidase 2 (Homo sapiens) (UniProt P04839); assay: NOX2-dependent H2O2 signal modulators, primary screen, NOX inhibitor project, cell-based, HEK293-NOX2, PMA-stimulated, Amplex Red fluorescence (AID 1159); conditions: 45 min, higher = more signal, called active from +8 up or from −8 down; also: test concentration not given here
Sequence of NADPH oxidase 2 (Homo sapiens) (P04839 whole entry, looked up): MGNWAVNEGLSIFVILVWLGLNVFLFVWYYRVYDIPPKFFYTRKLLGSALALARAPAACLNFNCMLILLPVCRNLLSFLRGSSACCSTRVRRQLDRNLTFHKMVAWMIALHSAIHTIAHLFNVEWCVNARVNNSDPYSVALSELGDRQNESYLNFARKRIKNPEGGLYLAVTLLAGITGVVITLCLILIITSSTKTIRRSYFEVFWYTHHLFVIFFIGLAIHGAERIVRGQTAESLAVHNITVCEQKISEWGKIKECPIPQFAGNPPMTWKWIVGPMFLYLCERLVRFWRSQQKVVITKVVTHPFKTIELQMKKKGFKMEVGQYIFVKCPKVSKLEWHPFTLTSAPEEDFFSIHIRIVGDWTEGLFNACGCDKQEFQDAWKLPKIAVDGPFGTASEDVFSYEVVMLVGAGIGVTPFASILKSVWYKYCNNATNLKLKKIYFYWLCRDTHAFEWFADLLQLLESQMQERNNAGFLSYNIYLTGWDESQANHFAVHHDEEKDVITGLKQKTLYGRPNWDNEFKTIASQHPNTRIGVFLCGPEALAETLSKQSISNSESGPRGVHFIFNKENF

[9] = biological target: NADPH oxidase 4 (Homo sapiens) (UniProt Q9NPH5); assay: NOX4-dependent H2O2 signal modulators, primary screen, NOX inhibitor project, cell-based, HEK293-NOX4, tetracycline-induced, Amplex Red fluorescence (AID 1160); conditions: 45 min, higher = more signal, called active from +8 up or from −8 down
Sequence of NADPH oxidase 4 (Homo sapiens) (Q9NPH5 whole entry, looked up): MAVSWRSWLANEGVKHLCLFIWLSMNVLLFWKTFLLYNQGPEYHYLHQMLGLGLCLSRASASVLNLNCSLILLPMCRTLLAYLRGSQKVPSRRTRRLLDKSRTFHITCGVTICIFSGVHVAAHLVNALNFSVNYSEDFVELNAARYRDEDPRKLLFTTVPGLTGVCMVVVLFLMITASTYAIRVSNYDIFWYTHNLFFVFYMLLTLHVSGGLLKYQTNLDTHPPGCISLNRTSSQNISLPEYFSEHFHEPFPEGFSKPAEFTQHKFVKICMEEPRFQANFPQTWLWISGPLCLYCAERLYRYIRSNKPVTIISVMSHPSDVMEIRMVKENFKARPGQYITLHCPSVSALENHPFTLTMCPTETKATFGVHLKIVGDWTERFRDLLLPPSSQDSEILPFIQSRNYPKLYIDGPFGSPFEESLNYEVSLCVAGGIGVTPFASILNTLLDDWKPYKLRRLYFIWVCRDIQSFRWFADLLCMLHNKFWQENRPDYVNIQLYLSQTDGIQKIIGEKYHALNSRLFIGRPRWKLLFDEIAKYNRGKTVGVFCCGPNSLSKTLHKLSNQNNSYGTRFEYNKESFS

[10] = biological target: NADPH oxidase 5 (Homo sapiens) (UniProt Q96PH1); assay: NOX5-dependent H2O2 signal modulators, primary screen, NOX inhibitor project, cell-based, HEK293-NOX5, Amplex Red fluorescence (AID 1161); conditions: HEK293-NOX5, ionomycin, 45 min, higher = more signal
Sequence of NADPH oxidase 5 (Homo sapiens) (Q96PH1 whole entry, looked up): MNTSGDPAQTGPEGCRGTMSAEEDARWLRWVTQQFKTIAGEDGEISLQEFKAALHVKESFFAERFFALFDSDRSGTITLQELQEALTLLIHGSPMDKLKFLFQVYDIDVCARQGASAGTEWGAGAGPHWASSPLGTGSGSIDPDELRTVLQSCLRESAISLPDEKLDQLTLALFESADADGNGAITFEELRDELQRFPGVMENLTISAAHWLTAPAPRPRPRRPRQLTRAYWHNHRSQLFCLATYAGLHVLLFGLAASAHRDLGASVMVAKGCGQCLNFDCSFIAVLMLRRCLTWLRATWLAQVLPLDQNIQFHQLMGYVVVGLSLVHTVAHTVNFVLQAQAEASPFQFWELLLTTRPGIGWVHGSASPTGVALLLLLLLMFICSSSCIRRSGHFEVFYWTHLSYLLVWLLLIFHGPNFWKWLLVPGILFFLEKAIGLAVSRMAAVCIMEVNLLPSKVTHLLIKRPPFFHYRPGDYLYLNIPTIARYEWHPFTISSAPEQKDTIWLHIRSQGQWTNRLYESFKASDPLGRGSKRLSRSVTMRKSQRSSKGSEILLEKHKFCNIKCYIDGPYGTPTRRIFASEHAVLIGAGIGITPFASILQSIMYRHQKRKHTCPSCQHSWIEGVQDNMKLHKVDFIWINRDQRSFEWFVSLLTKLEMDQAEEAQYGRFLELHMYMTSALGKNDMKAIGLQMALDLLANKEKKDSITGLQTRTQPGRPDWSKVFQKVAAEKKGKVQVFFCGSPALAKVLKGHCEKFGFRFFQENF

| SMILES | z-score [1] | composite z-score [2] | z-score [3] | z-score [4] | z-score [5] | z-score [6] | z-score [7] | z-score [8] | z-score [9] | z-score [10] |
| --- | --- | --- | --- | --- | --- | --- | --- | --- | --- | --- |
| CC(C)NC(=O)[C@@H]1c2ccccc2C(=O)N(C2CCCCC2)[C@H]1c1ccc(CO)cc1 | -0.359 (inactive) | -0.101 | -0.521 (inactive) | 0.169 (inactive) | -0.113 (inactive) | -0.136 (inactive) | -0.061 | 0.664 (inactive) | 0.822 (inactive) | 0.802 |
| [N-]=[N+]=NCc1ccccc1C[C@]1(C(N)=O)N=C(c2ccc(OCCCO)cc2)O[C@H]1c1ccccc1N=[N+]=[N-] | 0.125 (inactive) | 0.588 | 34.1 (active) | 32.7 (active) | 2.52 (inactive) | 3.39 (inactive) | -0.59 | -3.15 (inactive) | -0.457 (inactive) | -2.02 |
| CC(C)(C)OC(=O)CC[C@@]1(C(=O)N2CCOCC2)N=C(c2ccc(OCCCO)cc2)O[C@@H]1c1ccccc1N=[N+]=[N-] | 1.96 (inactive) | 0.394 | 30.9 (active) | 28.1 (active) | 1.09 (inactive) | 7.36 (inactive) | -0.242 | -3.49 (inactive) | 0.71 (inactive) | -2.04 |
| C=CCOC(=O)[C@@H]1[C@H]2C(=O)O[C@H](c3ccccc3)[C@H](c3ccccc3)N2[C@H](c2ccc(OCCOC(=O)[C@H]3C[C@H]4C(=O)N[C@@H](CC(C)C)C(=O)N4[C@H]3c3cccc(OCCO)c3)cc2)[C@@]12C(=O)Nc1ccc(I)cc12 | -0.0888 (inactive) | 0.185 | 2.85 (inactive) | -0.154 (inactive) | 0.789 (inactive) | -1.24 (inactive) | 0.456 | 1.07 (inactive) | 1.02 (inactive) | 0.73 |
| C[N+](C)(C)CCCCNC(=O)[C@H]1C[C@H]2C(=O)N3CCC[C@H]3C(=O)N2[C@H]1c1ccc(O)cc1 | -0.314 (inactive) | -0.0141 | 0.542 (inactive) | 0.196 (inactive) | -1.66 (inactive) | 0.0068 (inactive) | -0.0429 | -2.45 (inactive) | -0.739 (inactive) | -1.42 |
| Cc1ccc(C(C)CC(O)C2C=CC3C(=O)NC(=O)C3N2Nc2ccccn2)o1 (stereo not given) | 0.488 (inactive) | -0.154 | 0.494 (inactive) | 0.481 (inactive) | -0.284 (inactive) | 0.606 (inactive) | -0.439 | 0.36 (inactive) | -2.17 (inactive) | -1.52 |
| CCCC[C@H]1C[C@@H]1[C@@H]1N(P(=O)(c2ccccc2)c2ccccc2)[C@](CO)(c2ccccc2)CC12CC2 | -2.52 (inactive) | 0.394 | 4.95 (inactive) | 0.761 (inactive) | 2.01 (inactive) | 0.985 (inactive) | 0.353 | -0.339 (inactive) | 1.08 (inactive) | -2.29 |
| CCN(CC)c1ccc(N2CC=CC34O[C@@H]5/C=C\CCC(C)OC(=O)C5[C@H]3C(=O)N(CCCCCCO)[C@@H]4C2=O)cc1 (stereo not given in full) | 0.699 (inactive) | -0.464 | -0.37 (inactive) | 0.0486 (inactive) | -0.383 (inactive) | 0.33 (inactive) | 1.35 | -0.315 (inactive) | -0.0195 (inactive) | 0.813 |
| CCCCCCCCCCC(O)C1C=CC2C(=O)N(c3ccccc3)C(=O)C2N1Nc1ccc([N+](=O)[O-])cc1 (stereo not given) | -1.14 (inactive) | 0.315 | 5.24 (inactive) | 2.56 (inactive) | -1.8 (inactive) | 2.11 (inactive) | -0.235 | 0.309 (inactive) | -0.243 (inactive) | 0.627 |
| CCOC(=O)C[C@H]1[C@H](OC(=O)c2ccccc2-c2ccccc2)[C@@H](NC(=O)c2ccc(-c3ccccc3)cc2)c2cc(OCCCO)ccc2N1C(=O)c1ccccc1 | 0.657 (inactive) | 0.0121 | 0.568 (inactive) | 0.135 (inactive) | 1.02 (inactive) | 0.157 (inactive) | 1.1 | 0.35 (inactive) | 0.169 (inactive) | 1.46 |
| COCC1C2CC[C@H]3C(OCc4ccc(F)cc4C(F)(F)F)OC[C@]4(C)[C@H]3C2=C(CN4C(=O)OC(C)(C)C)[C@H](C)C1COC (stereo not given in full) | -1.06 (inactive) | 0.891 | 2.63 (inactive) | -0.298 (inactive) | 0.16 (inactive) | -0.998 (inactive) | 2.03 | -0.834 (inactive) | -0.934 (inactive) | -3.41 |
| O=C(NCC(O)CO)[C@@]1(Cc2ccccc2)COC(c2ccc(OCCCO)cc2)=N1 (stereo not given in full) | 0.712 (inactive) | -0.266 | 8.57 (active) | 0.648 (inactive) | 2.87 (inactive) | 0.472 (inactive) | -0.404 | -0.44 (inactive) | 0.82 (inactive) | 0.132 |
| CC(=O)NCCCC[C@@H]1NC(=O)[C@@H]2C[C@H](C(=O)NCCCCCC[N+](C)(C)C)[C@H](c3cccc(OCCO)c3)N2C1=O | 0.0924 (inactive) | 0.156 | 2.99 (inactive) | 0.591 (inactive) | -0.956 (inactive) | 0.325 (inactive) | -0.507 | 1.09 (inactive) | 0.91 (inactive) | 0.593 |
